Reference: the supplement of paper PMC6555819

How the values were obtained:
Assay in all cases: PBM binding z-score (relative to random genomic background probes); higher = stronger binding; sequences stand for … in GC…GCGATTGACAGCGTAGAATGAAGG
[1] = tested on: FXR:RXRa (NR concentration 270 nM, RXRa partner concentration 90 nM)
How it was run: (§1)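 Random background probes are the reference for binding z-scores. These scores derive from regression-normalized fluorescence on custom Agilent 4×180K protein-binding microarrays incubated 1 h with ligand-free nuclear receptor dimers. Binding was detected with antibodies against each partner (one per run).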

[2] = tested on: LXRa:RXRa (NR concentration 270 nM, RXRa partner concentration 90 nM)
How it was run: as §1

[3] = tested on: LXRa homodimer (NR concentration 270 nM)
How it was run: as §1

[4] = tested on: LXRb:RXRa (NR concentration 270 nM, RXRa partner concentration 90 nM)
How it was run: as §1

[5] = tested on: LXRb homodimer (NR concentration 270 nM)
How it was run: as §1

[6] = tested on: PPARa:RXRa (NR concentration 270 nM, RXRa partner concentration 90 nM)
How it was run: as §1

[7] = tested on: PPARg:RXRa (NR concentration 180 nM, RXRa partner concentration 90 nM)
How it was run: as §1

[8] = tested on: PPARg:RXRa 270nM:90nM, anti-RXR (NR concentration 270 nM, RXRa partner concentration 90 nM)
How it was run: as §1

[9] = tested on: PPARg:RXRa 30nM:10nM, anti-RXR (NR concentration 30 nM, RXRa partner concentration 10 nM)
How it was run: as §1

[10] = tested on: PPARg:RXRa 90nM:30nM, anti-RXR (NR concentration 90 nM, RXRa partner concentration 30 nM)
How it was run: as §1

[11] = tested on: PPARg:RXRa DBDmut IVT, anti-RXR (DBD mutation: RXRa K156A/R161A, NR concentration 270 nM, RXRa partner concentration 90 nM)
How it was run: as §1

[12] = tested on: PPARg:RXRa IVT, anti-PPARg (NR concentration 270 nM, RXRa partner concentration 90 nM)
How it was run: as §1

[13] = tested on: PPARg DBDmut:RXRa IVT, anti-PPARg (DBD mutation: PPARg1 K132A/R137A, NR concentration 270 nM, RXRa partner concentration 90 nM)
How it was run: as §1

[14] = tested on: PPARg DBDmut IVT, anti-PPARg (DBD mutation: PPARg1 K132A/R137A, NR concentration 270 nM)
How it was run: as §1

[15] = tested on: PPARg homodimer (NR concentration 180 nM)
How it was run: as §1

[16] = tested on: PXR:RXRa (NR concentration 270 nM, RXRa partner concentration 90 nM)
How it was run: as §1

[17] = tested on: PXR homodimer (NR concentration 270 nM)
How it was run: as §1

[18] = tested on: RARa:RXR (NR concentration 270 nM, RXRa partner concentration 90 nM)
How it was run: as §1

[19] = tested on: RARa homodimer (NR concentration 270 nM)
How it was run: as §1

[20] = tested on: RARb:RXRa (NR concentration 270 nM, RXRa partner concentration 90 nM)
How it was run: as §1

Sequence | PBM binding z-score [1] | PBM binding z-score [2] | PBM binding z-score [3] | PBM binding z-score [4] | PBM binding z-score [5] | PBM binding z-score [6] | PBM binding z-score [7] | PBM binding z-score [8] | PBM binding z-score [9] | PBM binding z-score [10] | PBM binding z-score [11] | PBM binding z-score [12] | PBM binding z-score [13] | PBM binding z-score [14] | PBM binding z-score [15] | PBM binding z-score [16] | PBM binding z-score [17] | PBM binding z-score [18] | PBM binding z-score [19] | PBM binding z-score [20]
TGTCAAAGTTCAAAGGTAACGTACGTATCCACAC | 7.21 | 6.37 | 4.32 | 4.74 | 1.52 | 5.75 | 8.65 | 7.29 | 4.86 | 7.11 | 0.385 | 4.52 | 2.01 | 1.18 | 3.53 | 5.63 | 3 | 6.3 | 1.11 | 4.92
CCTACTTGGCCACGAAAGGTCATTGATTCAGTGA | 4.07 | 5.32 | 5.29 | 4.61 | 1.16 | 4.46 | 1.84 | 3.31 | 1.01 | 2.5 | 1.97 | 2.14 | 0.246 | 0.627 | 3.9 | 5.3 | 1.97 | 5.51 | 2.48 | 4.09
ATCTCTAGGTAAAGTTCAATGAAAGATCGATAGA | 2.28 | 3.13 | 2.86 | 2.25 | 1.31 | 3.32 | 4.11 | 5.15 | 3.34 | 4.82 | 2.42 | 3.05 | 1.44 | 1.47 | 1.79 | 3.02 | 2.63 | 1.92 | 2.05 | 3.19
CCTACAGGGTCAGCTAGGCCAGAGTAGGGACGGC | 4.39 | 2.61 | -0.714 | 1.7 | -0.84 | 4.2 | 2.56 | 2.7 | 0.464 | 1.31 | 0.563 | 1.44 | -0.42 | -1.17 | 1.25 | 1.92 | -0.627 | 2.68 | -0.295 | 4.03
GCCACTGGGGCAAAGCAGGTTACCATAAGGTTGG | 0.159 | 0.154 | -0.633 | -0.0213 | -0.866 | 1.67 | 2.09 | 2.57 | 0.133 | 1.47 | 5.67 | 5.29 | 0.444 | -0.613 | 0.322 | 0.224 | -0.707 | 1.06 | -0.774 | 1.01
TAGCCTAGGTCATGGACCAGTATACCACGCGAAC | 4.39 | 3.44 | 0.268 | 2.46 | -0.208 | 4.18 | 3.5 | 3.32 | 0.758 | 2.23 | 1.67 | 3.14 | 0.484 | 0.282 | 1.64 | 1.69 | -0.467 | 2.85 | -0.128 | 3.77
